Test results published in PubChem BioAssay (EPA / NIEHS).
Active and inactive are the calls of the source. Rule for the calls: active = hit-call score of the fitted dose curve at least 0.9, where 1 is the maximum; inactive = score below 0.9.

Experiment: ATG_M_32_CIS: Attagene CIS-FACTORIAL HepG2 Assay for M32 Transcription Factor (Internal Marker) (AID 2282949);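 note: background control marker of the multiplexed CIS panel rather than a real target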
Conditions: HepG2 Attagene cis-factorial M32 reporter, mRNA; actives raise or lower the signal
Description: ATG_CIS is a cell-based, multiplexed-readout assay that uses HepG2, a human liver cell line, with measurements taken at 24 hours after chemical dosing in a 24-well plate.ATG_M_32_CIS is one of 52 assay component(s) measured or calculated from the ATG_CIS assay. It is designed to make measurements of mRNA induction, a form of inducible reporter, as detected with fluorescence intensity signals by Reverse transcription polymerase chain reaction (RT-PCR) and Capillary electrophoresis technology.Data from the assay component ATG_M_32_CIS was analyzed into 1 assay endpoint. This assay endpoint, ATG_M_32_CIS, was analyzed with bidirectional fitting relative to DMSO as the negative control and baseline of activity. Using a type of inducible reporter, measures of mRNA for gain or loss-of-signal activity can be used to understand the background control at the transcription factor-level as they relate to the gene . Furthermore, this assay endpoint can be referred to as a secondary readout, because this assay has produced multiple assay endpoints where this one serves a background control function. To generalize the intended target to other relatable targets, this assay endpoint is annotated to the background measurement intended target family, where the subfamily is internal marker.
Human liver HepG2 cells are transiently transfected with multiple reporter transcription units (MRTUs) in 6-well plates using FuGene 6 reagent (Roche; 3 ml FuGene/1 mg DNA). The MRTU constructs are regulated by a cis-regulating element (promoter). […] A major difference between the CIS and TRANS system is that in CIS activities of endogenous TFs are measured, whereas the TRANS assay evaluates changes in activities of exogenous, chimeric NR-Gal4 proteins. […] At the end of 24 hour incubation, total RNA was isolated using TriZol reagent (Invitrogen). The isolated RNA is then reverse-transcribed using oligo(dT) primer and Mo-MLV reverse transcriptase (Invitrogen) with DNAse I (Ambion) treatment for 30 min. The one-tenth of the produced cDNA was amplified by PCR using Taq DNA polymerase (Invitrogen) and two reporter sequence-specific primers. The PCR products were fluorescently labeled by primer extension with 6-arboxyfluorescein (6-FAM) 5'-labeled reporter sequence-specific primer (2 min at 95 C, 20 s at 68 C and 10 min at 72 C) and these products were digested with 5U of HpaI (New England Biolabs) for 2h at 37 C. The fragments were purified using Qiaquick PCR columns (Qiagen), analyzed on an ABI 3130xL genetic analyzer (Applied Biosystems) with peak positions identified by using a set of X-rhodamine (ROX)-labeled MapMarker1000 molecular weight standards (BioVentures). The raw capillary electrophoresis data was processed using Attagraph software (Attagene).

Row | Compound | outcome | AC50
1 | S=c1[nH]c2ccccc2s1 | inactive | –
2 | NC=O | inactive | –
3 | CCC(C)N(C)C(=O)c1cc2ccccc2c(-c2ccccc2Cl)n1 (stereo not given) | inactive | –
4 | NCCOCCOCCN | inactive | –
5 | CC1(C)C(=O)NC(=O)N1CO | inactive | –
6 | CC(C)c1cccc(C(C)C)c1 | inactive | –
7 | CCCCCCCCCCCCCCOS(=O)(=O)O | inactive | –
8 | Cc1cc(Cc2ccc(N)c(C)c2)ccc1N | inactive | –
9 | CCCCc1nc2cccnc2n1Cc1ccc(-c2ccccc2-c2nnn[nH]2)cc1 | inactive | –
10 | Cn1cnc2c1c(=O)[nH]c(=O)n2C | inactive | –
11 | CC(=O)O[C@]1(C(C)=O)CC[C@H]2[C@@H]3C=C(Cl)C4=CC(=O)[C@@H]5C[C@@H]5[C@]4(C)[C@H]3CC[C@@]21C | inactive | –
12 | Cc1occc(=O)c1O | inactive | –
13 | CC1=C(C)S(=O)(=O)CCS1(=O)=O | inactive | –
14 | CCc1nc(N)nc(N)c1-c1ccc(Cl)cc1 | – | 174 µM (active)
15 | O=C(NS(=O)(=O)/C=C/c1cccs1)c1ccc(F)cc1Br | inactive | –
16 | COC(=O)CCC(=O)OC | inactive | –
17 | CC(N)=O | inactive | –
18 | C=CCCCCCCCCCCCC | inactive | –
19 | O=C1CCCCC1 | inactive | –
20 | COc1ccc(C(=O)Nc2nc3ccccc3c(NCc3ccccc3)c2C#N)cc1 | inactive | –

Row | Compound | outcome | AC50
21 | CC(=O)CC(c1ccccc1)c1c(O)c2ccccc2oc1=O (stereo not given) | inactive | –
22 | CSc1ccc(Oc2ccc(S(N)(=O)=O)cc2CN(C)C)cc1C | inactive | –
23 | CCCCCCCCCCCCCCCCO | inactive | –
24 | Cc1ccc(-c2cc(C(F)(F)F)nn2-c2ccc(S(N)(=O)=O)cc2)cc1 | inactive | –
25 | CCCC(=O)O | inactive | –
26 | CCCCOC(=O)CCCCC(=O)OCCCC | inactive | –
27 | CC(=O)OCC(COC(C)=O)OC(C)=O | inactive | –
28 | O=Cc1ccccc1C=O | inactive | –
29 | CC(C)NCC(O)c1ccc(O)c(O)c1 (stereo not given) | inactive | –
30 | CCCCCCCCCC[N+](C)(C)[O-] | inactive | –
31 | Oc1ccccc1O | inactive | –
32 | NC(=Nc1ccccc1)Nc1ccccc1 | inactive | –
33 | CO[C@@H]1COCC[C@@H]1N[C@@H]1CC[C@@](C(=O)N2CCc3ncc(C(F)(F)F)cc3C2)(C(C)C)C1 | inactive | –
34 | CCCCCCC(C=O)=Cc1ccccc1 | inactive | –
35 | CCc1cc(C2=C(C(=O)O)N(c3ccccc3C(F)(F)F)S(=O)(=O)c3ccccc32)cc2c1OCO2 | inactive | –
36 | N[C@@H](Cc1c[nH]c2ccccc12)C(=O)O | inactive | –
37 | O=NO | inactive | –
38 | CCOCCOCCO | inactive | –
39 | CC(=O)O | inactive | –
40 | C/C=C/c1ccc(OC)cc1 | inactive | –
